Rows were chosen to be rich in hits. Some 13% of all compounds tested hit in one or more screens of this group.
CHOP inh = blocks CHOP induction under ER stress. CHO-K1 CHOP-promoter luciferase, tunicamycin-induced, 15-18 h. inhibition, % at 10 µM. 3.8% of 220,000 active;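 active = compounds that reduced the stress-induced luciferase reporter signal by more than about 70% of percent inhibition, limit read from the data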;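 also: 0% = tunicamycin plus vehicle and 100% = wells without tunicamycin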
WT yeast gro inh = growth inhibition of WT yeast, mitochondrial fusion screen; mitochondrial fusion phenotypic screen, WT strain; inhibition, % at 10 µM; 2.1% of 190,000 active; AID 1362; in the data active = inhibition above about 58%; tested in S. cerevisiae
RAM network inh = inhibitors of the yeast RAM network; S. cerevisiae dse1pr::URA3 reporter, 5-FOA growth OD615, 2 d; analog-sensitive cbk1-as2 kinase mutant strain; 1.8% of 190,000 active; AID 868; inhibition, % at 50 µM;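 active = inhibition above a set limit, 3 SD over mean compound inhibition, cut at about 8.4% in these data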;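 also: 0% = DMSO-only wells with no growth and 100% = 10 µM 1-NA-PP1 full growth; inhibition rescues growth on 5-FOA so higher OD means more RAM inhibition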
Lmaj promast = Leishmania major promastigote growth inhibition; inhibition, % at 10 µM; AID 1063; 9% of 200,000 active; Leishmania major promastigotes, resazurin fluorescence viability; in the data active = inhibition above about 50%;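 also: promastigotes grown with compound for 44 hours at 28 °C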
Starred values were filed as active, the others as inactive; x = not tested or not shown.

SMILES | CHOP inh | WT yeast gro inh | RAM network inh | Lmaj promast
Cc1nc2c(-c3ccccc3)c(C)nn2c(N)c1-c1ccccc1 | 12 | 74* | 0 | 100*
CCN(C(=O)COC(=O)c1nn(-c2ccccc2)c(=O)c2ccccc12)C1CCS(=O)(=O)C1 (stereo not given) | -26 | x | x | x
CSC1=NCCN1C(=O)C12CC3CC(CC(C3)C1)C2 | -8 | 7 | 0 | 51*
Cc1cc(C)c(C(=O)N2CCCC(CNC(=O)C3(c4ccc(Cl)cc4)CC3)C2)c(=O)[nH]1 (stereo not given) | 6 | -6 | 2 | -2
CCC(C)(C)c1ccc(OCCCC[n+]2ccc(C)cc2)c(C(C)(C)CC)c1 | 76* | 99* | -1 | 100*
CC(C)(C)c1nn(-c2ccccc2)c2[nH]c(=O)c(CNCc3ccc4c(c3)OCO4)cc12 | 94* | 19 | 1 | 16
Clc1ccc(Cl)c(OCCCCNCc2ccccc2)c1 | 37 | 47 | 1 | 98*
Cc1ccc(C2(CC(=O)Nc3nccs3)CCOC(C(C)C)C2)cc1 (stereo not given) | 31 | 22 | -1 | 40
Brc1ccc(C2=Nn3c(nnc3-c3n[nH]c4c3CCC4)SC2)cc1 | x | -5 | 3 | 59*
COc1cccc(-c2nc(N3CC(C)CC(C)C3)c3ccccc3n2)c1O (stereo not given) | 76* | 7 | 0 | 12
COc1cccc(CN2CCN(Cc3cc4ccccc4[nH]3)CC2CCO)c1 (stereo not given) | 0 | x | x | x
COc1ccc(O)c(-c2cc(-c3cccc(Br)c3)n[nH]2)c1 | -2 | -3 | 10* | 37
CCN(CC)P(=O)(Nc1cccc(C(F)(F)F)c1)c1ccc(N(C)C)cc1NC(=O)c1ccco1 (stereo not given) | 23 | 8 | 4 | 91*
CCC(=O)c1ccc(OCC(O)CN2CCOCC2)cc1 (stereo not given) | 11 | 2 | 0 | -6
COc1ccc(Cn2cnc3c(N)c(C)c(C)cc32)cc1 | 5 | -12 | 0 | 16
COC(=O)c1[nH]c2cccc(Cl)c2c1NC(=O)CN(C)C1CCCCC1 | 40 | 61* | 2 | -1
CCOC(=O)C1=C(C)NC(C)=C(C(=O)OCC)C1c1cn(-c2ccccc2)nc1-c1ccco1 | 84* | x | 3 | 3
COc1ccc(-c2ccc(=O)n(CC(=O)N3CCN(c4ccccc4OC)CC3)n2)cc1 | x | 14 | x | 92*
CCOC(=O)C1CCCN(CCCc2ccccc2)C1 (stereo not given) | -1 | -5 | 0 | 51*
CN(CC(O)COc1ccc(OCC(O)CN(C)C2CCCCC2)cc1)C1CCCCC1 (stereo not given) | 22 | 3 | 1 | 63*
CCNC(=O)c1ccc(C23CC4CC(CC(C4)C2)C3)o1 | 26 | 5 | 1 | 89*
O=C(Cn1ncc(N2CCOCC2)c(Cl)c1=O)c1ccc(Cl)cc1 | 25 | -1 | 1 | -10
Cc1sc(NC(=O)/C=C/C(=O)O)c(C(N)=O)c1-c1ccc(C(C)(C)C)cc1 | -8 | -19 | 4 | 44
CC(/C=N/NC(=O)NC1CCCCC1)=C\c1ccccc1 | 86* | 43 | 3 | 6
CCCCNCCOCCOc1ccc(C)cc1Br | 9 | 9 | 0 | 98*
SMILES | CHOP inh | WT yeast gro inh | RAM network inh | Lmaj promast
CCC(CO)n1c(=S)[nH]c2cc(OC)c(OC)cc2c1=O (stereo not given) | -31 | -8 | 0 | 6
COC(=O)c1cc(C(=O)OC)cc(-n2c(C)cc(C(=O)COC(=O)CNS(=O)(=O)c3ccc(C)cc3)c2C)c1 | 58 | -4 | 5 | 90*
O=S(=O)(NCCNC/C=C/c1ccc(Br)cc1)c1cccc2cnccc12 | 95* | x | x | x
O=C(NCc1ccccc1)Nc1cccn(Cc2ccccc2Cl)c1=O | -8 | 16 | 4 | -3
CC1=C(C)C(C)=C(C#N)C(=C(C#N)C#N)N1 | -20 | x | x | x
Cc1ccc(S(=O)(=O)N(C(=O)c2ccncc2)c2ccc(OC(=O)c3ccncc3)c3ccccc23)c(C)c1 | -200 | 19 | 8 | 98*
CC(=O)OCCCNc1cc(Sc2ccc(C)cc2)c2nonc2c1[N+](=O)[O-] | 109* | 0 | 4 | 6
Cc1ccc(C(=O)Nc2ccccc2C(=O)NCc2ccccc2)cc1 | 80* | 49 | 8.6* | 15
CCOC(=O)c1c(OCCO)nn(-c2ccccc2)c1N | 10 | -11 | 3 | -6
CC1(C)CC(=O)C2=C(C1)NC1=C(C(=O)c3ccccc31)C2c1ccccc1 (stereo not given) | 14 | 11 | 3 | 89*
CC(c1nnnn1C(C)(C)C)N(Cc1cccnc1)Cc1ccccc1Cl (stereo not given) | 25 | 17 | 0 | 96*
Cc1ccc(S(=O)(=O)NN=C2CCN(Cc3ccccc3)CC2)cc1 | -7 | -19 | 2 | 0
Cc1sc2ncnc(SCC(=O)Nc3nc(-c4ccc(F)c(F)c4)cs3)c2c1C | 10 | 7 | 5 | 3
CC1=C(C(=O)OCC(C)C)C(c2ccsc2)C2=C(CCCC2=O)N1 (stereo not given) | 9 | 6 | 2 | 6
O=C(CN(c1ccccc1)S(=O)(=O)c1ccccc1)N1CCN(Cc2ccc3c(c2)OCO3)CC1 | 0 | 23 | 1 | 72*
CCC(=O)Nc1nnc(-c2ccco2)o1 | 23 | 6 | 2 | 0

High-throughput results: PubChem, several laboratories
